SMILES strings stand for the structures. In all, about 48,000 compounds went through this assay and about 13,000 (27%) showed an effect of 50% or more. This is one part of the list.

The source of these data is ChEMBL document CHEMBL3988442, “University of Dundee, Small-Polar-MMV Screening Library” (2021).

The assay has as its system Wolbachia pipientis. Kind of assay: Anti-Wolbachia Cell-Based Screen. Type of assay: functional. Set-up: scale not given: in the data most compounds retested in dose-response had high values. The note with it: 5 µM.
As for `CN(C)c1nccnc1C1CCN(c2cnccn2)CC1`, the “Percent Effect” value is 116.7%.
The same measure for `Cc1cc(Cl)c2c(c1)C1(NC(=O)c3cccnc3N1)C(=O)N2` (stereo not drawn): -1.916%; for `Cn1ccnc1CN1C[C@H]2CN(S(C)(=O)=O)CCN2C1=O`: -9.259%.
The same measure for `CC(c1ccccc1)N(C)C(=O)CN1CCCc2cccc(F)c21` (stereo not drawn): 5.525%; for `Cc1cccc(N2CCC(NC(C)c3cccs3)CC2)n1` (stereo not drawn): -26.34%; for `Cc1ccc(OCCC(=O)N2CCCC(n3nc(C)nc3C)C2)cc1` (stereo not drawn): 93.22%.
The same measure for `c1ccc2oc(CCCN3CCCCC3Cn3cncn3)nc2c1` (stereo not drawn): 92.19%; for `CN(Cc1ccsc1)C(=O)c1cc(S(=O)(=O)N(C)C)ccc1Cl`: 5.417%; for `O=C(NCCc1cccs1)[C@H]1CO[C@H]2CCN(C3CCC3)C[C@H]2C1.O=C(O)C(F)(F)F`: 119.1%.
As for `Cc1c[nH]c(CN2CCCCC2CCc2cccc(O)c2)c(C)c1=O` (stereo not drawn), the “Percent Effect” value was 11.94%.
Then `COc1c(F)cc(NCC(=O)NC(C)(C#N)C2CC2)cc1F` (stereo not drawn), with -10.88%; and `O=C(NCc1cccnc1-n1cncn1)c1cc(Cl)ccn1`, with 106.2%.
The same measure for `N#Cc1ccc(C(=O)N2CCCSCC2CN2CCCC2)cc1` (stereo not drawn): 107.8%; for `COc1ccccc1OC1CN(C(=O)C2CNCC(=O)N2)C1` (stereo not drawn): 3.442%; for `COc1ccc(CNCC(C)Oc2ccccn2)cc1Br.Cl` (stereo not drawn): 9.774%.
As to `CC(C(=O)NCc1ccc(-n2cncn2)nc1)S(C)(=O)=O` (stereo not drawn), the “Percent Effect” value is -11.84%.
As to `Cc1ccc(N2CCC3(CCC(=O)N3Cc3ccncc3)CC2)nn1.O=C(O)C(F)(F)F`, the “Percent Effect” value stood at 117.9%.
The same measure for `COc1ccc(CCN2CCOC(Cn3nc(C)nc3C)C2)cc1` (stereo not drawn): 6.569%; for `OCC1CCCCN1CCCNCc1cc(O)c2cc(F)ccc2n1` (stereo not drawn): 13.42%.
The same measure for `CCOc1ccccc1-c1noc(CN2CCOC(CN(C)C)C2)n1` (stereo not drawn): 7.76%; for `CCc1cc(CNC(=O)C2CCCN(C(=O)NCC(C)C)C2)[nH]n1` (stereo not drawn): 152.4%; for `CCc1cc(NC(=O)C2CCCN(C(=O)c3ccncc3)C2)[nH]n1` (stereo not drawn): 100.1%.
Then `NC(=O)CN1CCC(C(=O)NCC(O)c2cccc(F)c2)CC1` (stereo not drawn), with 3.405%; and `CCc1ccc2nc(C)cc(C(=O)NC3CCNC3=O)c2c1` (stereo not drawn), with 1.98%; and `Cc1csc(-c2ccc(NC(=O)N3CCOCC3)cc2)n1`, with 9.555%.
In the case of `O=C(Cc1cnn(-c2ccccc2)n1)NC(C1CC1)C1CC1`, the “Percent Effect” value is listed as -0.6445%.
For the molecule `Cc1cnn(C2CCCN(C(=O)c3ccc(O)nc3)C2)c1` (stereo not drawn), the “Percent Effect” value worked out at 123.6%.
The same measure for `Cc1cc(-c2cnc(N(C)C)nc2C2CCCCN2C(=O)C2CC2)on1` (stereo not drawn): 124.3%.
The same measure for `CCNC(=O)[C@@H]1C[C@H](N)CN1Cc1ccc(-c2ccccc2C#N)o1`: 18.83%; for `COc1ccc(C(C)NC(=O)NCCNc2ccccn2)c(OC)c1` (stereo not drawn): 23.68%; for `O=C(Nc1cncc(Br)c1O)c1ccon1`: -9.076%.
Then `CC(C)O[C@H]1CN(Cc2cnc3c(-c4ccccc4)cnn3c2)C[C@@H]1O`, with 3.276%; and `CN(Cc1cscn1)C1CCCN(c2cccnn2)C1` (stereo not drawn), with 95.91%.
Turning to `COc1ccccc1OCc1cc(C(=O)NC[C@@H]2CCCN2)n[nH]1`, the “Percent Effect” value is reported as -26.39%.
The same measure for `CC(C)n1cnnc1CNC(=O)CCCOc1ccccc1Cl`: -21.75%; for `CC(C)N(C)S(=O)(=O)N1CCCC1CC(=O)c1cccs1` (stereo not drawn): 9.795%; for `O=C(c1ccc(F)c(F)c1)N1CCCSCC1CN1CCCC1` (stereo not drawn): 1.047%.
Then `Cn1cc(N2CCN(c3ccc(C#N)cc3Br)CC2=O)cn1`, with -23.45%; and `CC(Cn1cccn1)NC(=O)NCc1cccnc1` (stereo not drawn), with 125.3%.
Then `O=S(=O)(Nc1cnn(C2CCOCC2)c1)c1ccc(Br)cc1`, with 132.2%; and `Cc1cc(C)n(C2CCCN(C(=O)CCCNc3ncccn3)C2)n1` (stereo not drawn), with 16.33%.
For the molecule `O=C(CNC(=O)c1cnc2ccccc2c1O)NCCCn1ccnc1`, the “Percent Effect” value was 9.933%.
The same measure for `Cc1nc(CN(C)C2CCN(CC(=O)N3CCOCC3)C2)no1` (stereo not drawn): -5.301%; for `O=C(Nc1cccc(C(F)F)c1)N[C@@H]1C=C[C@H](CO)C1`: -9.569%; for `O=C(C1CCOCC1)N1CC[C@H](O)[C@@H]1Cc1cccnc1`: 108.8%.
The same measure for `Cc1ccc(CC(=O)NCC(O)c2cccc(C(F)(F)F)c2)cn1` (stereo not drawn): -12.46%; for `COCc1cccc(S(=O)(=O)NCc2cnn(C)c2C)c1`: 10.62%.
Then `O=C(C1CCOCC1)N1CCCC1c1cncc(CN2CCCC2)n1` (stereo not drawn), with 74.28%.
In the case of `Cc1cc(CNc2ccc(CC(=O)N(C)c3ccccc3)cc2)no1`, the “Percent Effect” value is given as -7.262%.
With `Cc1ncc(CNCC2CCCN2c2cccnn2)s1` (stereo not drawn), the “Percent Effect” value is 6.124%.
Then `COc1cccc(COCC(=O)N2CCCC(n3ccnc3C)C2)c1` (stereo not drawn), with -4.06%; and `Cc1nc2c(c(NCc3cc4ccccc4s3)n1)CCNCC2`, with -2.145%; and `CC(C)COc1cncc(N2CCCC(CC(N)=O)C2)n1` (stereo not drawn), with 119.8%.
The same measure for `CC(C)(C)OC(=O)N1CCN(c2cccnc2)CC1C(=O)O` (stereo not drawn): 114.7%.
Regarding `COc1ccc(OC)c(-n2cnnc2COC(C)C)c1`, the “Percent Effect” value was -1.207%.
Then `Cc1ccc(-c2nc(C3CCN(C(=O)c4ccn(C)n4)CC3)no2)cn1`, with 126.5%; and `CCC(=O)c1ccc(OCC(=O)NC(C)Cc2cc(C)n[nH]2)cc1` (stereo not drawn), with -9.204%; and `COCC(=O)N1CCC2(CC1)COCCN2CCN(C)C.O=C(O)C(F)(F)F.O=C(O)C(F)(F)F`, with -13.01%.
The same measure for `Fc1cccc(CN2CCC(c3noc(-c4cnccn4)n3)CC2)c1F`: 134.1%; for `CC(C)NC(=O)[C@@H]1C[C@@H]2CCN(Cc3ccoc3)C[C@H]2O1.O=C(O)C(F)(F)F`: 74.8%.
The same measure for `Cc1cc(NC(=O)NC(C)CO)ccc1OCC(F)(F)F` (stereo not drawn): -7.879%; for `O=C(NCCc1cccc(F)c1)c1nc2c(s1)CCCN2C(=O)C1CC1`: 109.4%.
As for `O=C(O)C(F)(F)F.c1ccc(NC[C@@H]2CCC[C@@H]3CN(c4ncccn4)C[C@@H]32)nc1`, the “Percent Effect” value turned out to be 13.12%.
On to `Cn1ccnc1CN1CCC(CNS(=O)(=O)c2cccnc2)C1` (stereo not drawn), for which the “Percent Effect” value is listed as 2.394%.
The same measure for `Cn1cc(C2=NOC(C(=O)NC3(c4ccccc4)CCCC3)C2)cn1` (stereo not drawn): 117.7%; for `O=C(CC1CC1)N1CCn2cc(Cn3cncn3)nc2C1`: 0.5446%.
Then `COc1ccc(C2(c3nc(-c4cnn(C)c4)no3)CCOCC2)cc1`, with -8.889%.
Then `Cc1ccc(C2CCCN2Cc2nc3c(cnn3C)c(=O)[nH]2)cc1C` (stereo not drawn), with 2.271%.
As for `O=C(CCN1CCc2cncnc2C1)N1CCc2sccc2C1`, the “Percent Effect” value is listed as -13.17%.
The same measure for `CCc1cnc(C)nc1N(C)CCCc1cnn(C)c1`: 93.68%; for `NC(=O)COCCNC(=O)Nc1sc2ccccc2c1Cl`: 6.222%.
The same measure for `COC(=O)c1cccc(NS(=O)(=O)c2cnc(NC(C)=O)s2)c1`: 20.99%; for `Cc1nc([C@@H]2C[C@@H]3CCN(Cc4cnn(C)c4)C[C@H]3O2)sc1C`: -0.8686%.
Then `O=C(NCC1CC1)Nc1cnc2cc(Cl)ccc2c1O`, with -14.95%; and `COCC(C)N(C)C(=O)NC1CCN(S(C)(=O)=O)CC1` (stereo not drawn), with 2.159%.
On to `Cc1ccc(C(=O)N2CCCN(C)c3ccc(F)cc32)o1`, for which the “Percent Effect” value came to 112.2%.
The same measure for `COC(=O)C1Cc2nc[nH]c2CN1Cc1ccc(Sc2ncccn2)o1` (stereo not drawn): 2.291%; for `COCCC1(CNC(=O)NC2CCCN(C)C2)CC1` (stereo not drawn): -18.26%.
`CCc1cnc(NCC(CC)N2CCOCC2)nc1` (stereo not drawn): the “Percent Effect” value stood at 14.29%.
In the case of `COc1ccc(CN2CCc3ncnc(OC(C)C)c3CC2)cc1.O=C(O)C(F)(F)F`, the “Percent Effect” value is -22.8%.
`Cn1cnc2cc(C(=O)N3CCC(c4ccccc4C(=O)O)C3)cnc21` (stereo not drawn): the “Percent Effect” value is on record as 0.5169%.
On to `CC(C)c1nnc2n1CCN(C(=O)c1ccccc1OCC1CC1)C2`, for which the “Percent Effect” value is listed as -3.948%.
Then `Cn1ccc(C(=O)N(CC(F)(F)F)c2cccc(Cl)c2)cc1=O`, with -11.93%.
In the case of `COc1ccccc1C(N)CC(C)C` (stereo not drawn), the “Percent Effect” value is on record as -3.152%.
Then `CCc1cc(CNC(=O)N(C2CC2)C(C)c2ccco2)[nH]n1` (stereo not drawn), with -14.67%; and `CCN1Cc2ccccc2N(C(=O)C2CCC2)CCC1=O`, with 94.47%.
Then `Cn1cnnc1C1CCCN(C(=O)c2ccc3c(c2)OCCCO3)C1` (stereo not drawn), with 0.4143%; and `O=C(Nc1nnc(C2CC2)s1)NC1CCOc2ccccc21` (stereo not drawn), with -5.522%; and `Cc1cc(F)cc(CN2CCCn3nc(CNS(C)(=O)=O)cc3C2)c1`, with -6.917%.
The same measure for `Cc1ncsc1CN1C[C@@H](OCC(=O)N(C)C)[C@H]2OCCC[C@H]21.O=C(O)C(F)(F)F`: -4.628%.
With `O=C1[C@H]2CC[C@H](CN(S(=O)(=O)c3ccccc3)C2)N1Cc1cscn1`, the “Percent Effect” value is 20.83%.
As to `CS(=O)(=O)N1CC[C@H]2OCC[C@@]2(C(=O)NCc2ccccn2)C1.O=C(O)C(F)(F)F`, the “Percent Effect” value came out at 125.2%.
Then `O=C(Nc1cnn(CC(=O)N2CCCCO2)c1)c1ccsc1`, with 8.582%.
Then `Cc1cc(C)nc(Nc2cccc(C3CCCN(C(C)C)C3)n2)n1` (stereo not drawn), with 76.23%.
Then `CNC(=O)N1CCC2(CC1)CN(C)c1ccc(F)cc12`, with -1.265%; and `Cc1csc(C(C#N)C(=O)Nc2ccccc2)n1` (stereo not drawn), with -10.65%.
As to `Cc1nn(C)c(C)c1OCC(=O)NCC(O)Cc1ccccc1` (stereo not drawn), the “Percent Effect” value was -7.018%.
Then `Cc1c(C(=O)N2CC(=O)N(C)C2)nnn1-c1cccc2cccnc12`, with -0.5272%; and `Cc1nc2c(c(NCCc3nc(C)c(Cl)s3)n1)CCNCC2`, with 2.221%; and `Cc1ccoc1C(=O)N1CCC(n2cc(-c3ccsc3)nn2)CC1`, with -24.55%.
Then `COCCN1CCC2(CC1)CN(C(C)=O)c1ccc(C)cc12.O=C(O)C(F)(F)F`, with 24.24%.
Then `Cc1nncn1CCNC(=O)C(C)(C)c1cccc(C(F)(F)F)c1`, with 2.023%.
Turning to `CCN(CC)C(=O)[C@@H]1C[C@H](N)CN1c1nnc(-c2ccccc2)s1`, the “Percent Effect” value is listed as 5.055%.
